Assay results from article PMC7819943, “Rice protein-binding microarrays: a tool to detect cis-acting elements near promoter regions in rice”.
In all, about 35,000 sequences were measured (“fluorescence intensity (a.u.)”: median about 10,000, highest 2% from about 52,000 on). This excerpt belongs to a sample that is enriched for the highest values.

Target: T1, OsWOX13 (Oryza sativa, UniProt Q5QMM3 1-267)
T1 sequence: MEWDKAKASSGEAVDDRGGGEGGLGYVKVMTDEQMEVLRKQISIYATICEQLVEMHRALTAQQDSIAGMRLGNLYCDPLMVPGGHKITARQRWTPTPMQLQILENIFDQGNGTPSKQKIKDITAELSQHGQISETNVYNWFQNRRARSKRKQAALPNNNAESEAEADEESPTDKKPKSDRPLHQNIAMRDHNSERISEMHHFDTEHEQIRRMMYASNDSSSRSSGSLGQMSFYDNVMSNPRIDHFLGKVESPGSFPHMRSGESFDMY
Assay: protein-binding microarray (RPBM); PBS, 2% BSA, 51.3 ng/ul salmon testes DNA, 50 uM zinc acetate, 200 nM TF, 25 C, 1 h; high values mean tight binding
Conditions: protein: recombinant; tags: N-terminal polyhistidine and DsRed monomer fusion (pET32a); label: CyDye5-dUTP incorporated in the synthesized complementary strand; 3' TTTTT single-stranded linker to array surface; dsDNA, one strand shown
In short: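 A custom Agilent array was converted to double-stranded form by primer extension with Cy5-dUTP and blocked with 2% BSA. Protein at 200 nM in PBS with 2% BSA, salmon testes DNA and 50 µM zinc acetate was applied for 1 h at 25 °C, followed by washing. The proteins were polyhistidine–DsRed N-terminal fusions of transcription factors, expressed in E. coli BL21-CodonPlus and Ni–NTA-purified. The binding signal is per-feature fluorescence intensity (arbitrary units) from an Axon 4000B scanner.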

Sequence | binding signal
CAAATTAACTGGAAATTTTGAAGCATCCATGTTCTGTGAGCGGAGTCACCTAGTGCAG | 46600 fluorescence intensity (a.u.)
TTCCGGTGATTAGTCAACTGCCACGACCAGATTAATCTACCGGAGTCACCTAGTGCAG | 20300 fluorescence intensity (a.u.)
TATGTAATTATTATTTATTTTATTGTGATTTGATTCATCACGGAGTCACCTAGTGCAG | 31400 fluorescence intensity (a.u.)
ATTAAGATTGATTAATTGTTGCTTGGTTAATAGCCACTTACGGAGTCACCTAGTGCAG | 47500 fluorescence intensity (a.u.)
CATTTAATTCATTGTTATATATATATATATATAGACACACCGGAGTCACCTAGTGCAG | 3920 fluorescence intensity (a.u.)
CTACTATCAATCGACCAATTCCAATCTCATCGTTACAGGACGGAGTCACCTAGTGCAG | 4190 fluorescence intensity (a.u.)
TGGATTTGTATGTCTTAATTGAAGTTAGGCTATAAATTTGCGGAGTCACCTAGTGCAG | 10300 fluorescence intensity (a.u.)
AAGCTTCCTTTGATTGATCCGACTCCACCAAGAACACGATCGGAGTCACCTAGTGCAG | 22000 fluorescence intensity (a.u.)
ATAATAATTAGTCATAAAGACAAGTGCTTATGCCCACTTACGGAGTCACCTAGTGCAG | 16700 fluorescence intensity (a.u.)
TAACTAATTACCAAACAGATCGTACCCCACCATAAGAATCCGGAGTCACCTAGTGCAG | 29200 fluorescence intensity (a.u.)
GTGTATCATCTAGGTCCTAAATTGACACATCCCCTCTAGGCGGAGTCACCTAGTGCAG | 10100 fluorescence intensity (a.u.)
CCAAATCAATCAAATCGCATTCCACCAATTCTCCACTCTCCGGAGTCACCTAGTGCAG | 27300 fluorescence intensity (a.u.)
TACTCCTGTTGATAGGTATATTGATCTGAATCATCTGGTACGGAGTCACCTAGTGCAG | 3790 fluorescence intensity (a.u.)
GGGTCAGGGTGGGCGTGGATTGATATTTTAATACGAATAACGGAGTCACCTAGTGCAG | 10800 fluorescence intensity (a.u.)
TCATATAATTGGATTTATAATTAATCACCAATACCAAACTCGGAGTCACCTAGTGCAG | 35300 fluorescence intensity (a.u.)
GGTATAACCTAAAGTTTATCCGTTTGTAGAGCGAATGTTTCGGAGTCACCTAGTGCAG | 14400 fluorescence intensity (a.u.)
TGTATTCATCATCTAAATTATTGTTCATAAACCTATAGGCCGGAGTCACCTAGTGCAG | 3420 fluorescence intensity (a.u.)
CCATAATTTTGCAAAGACATCAAACCAAATAAAACCAATGCGGAGTCACCTAGTGCAG | 6680 fluorescence intensity (a.u.)
ATAATTATTTGTTTTCAGTCATGTATCTTCATCTTATACACGGAGTCACCTAGTGCAG | 6340 fluorescence intensity (a.u.)
GCGGATTGGTTGCCTGACCCTCCTCCTCCTCCTCCTCCTCCGGAGTCACCTAGTGCAG | 8490 fluorescence intensity (a.u.)
ATGATTGAATGAATGAAACCCTAGTTTGTTTTGATTTGTACGGAGTCACCTAGTGCAG | 54400 fluorescence intensity (a.u.)
TCATAACTAATATTTAAATGGTATTTGAACATCCCATGGACGGAGTCACCTAGTGCAG | 9720 fluorescence intensity (a.u.)
GAAATAATTGATTGAATCCTATTCTATCCTCTAAAATTCCCGGAGTCACCTAGTGCAG | 30900 fluorescence intensity (a.u.)

Sequence | binding signal
GATCAAAAGAAATTTGCCAAATTTACTGCTTTGTGATGGGCGGAGTCACCTAGTGCAG | 3610 fluorescence intensity (a.u.)
GTTGAATGTTTTGTATGATTTGAACCTGAAAACTGCATGACGGAGTCACCTAGTGCAG | 7380 fluorescence intensity (a.u.)
TAGGATTTGACCATAGTAAATTAATTTGGAGGAATTGTTTCGGAGTCACCTAGTGCAG | 3990 fluorescence intensity (a.u.)
TATTTTGTAATCATTTGTTTTATATTTGAATTCCTGTCAGCGGAGTCACCTAGTGCAG | 3710 fluorescence intensity (a.u.)
AATAGATTGATTGATTGATTGAATAATATAGATAGATTGACGGAGTCACCTAGTGCAG | 64400 fluorescence intensity (a.u.)
TTTATGATTATATTCGTAATGCTACATAATTTGATATGATCGGAGTCACCTAGTGCAG | 28100 fluorescence intensity (a.u.)
GCTGGTTTGATTAGATCTTCATCCCACGTGGCATTGACGTCGGAGTCACCTAGTGCAG | 17200 fluorescence intensity (a.u.)
AATTCTAATTGGGGAGCATTTAAAGGCTGGGTTTTAGTGGCGGAGTCACCTAGTGCAG | 20100 fluorescence intensity (a.u.)
AAGATTTAATTGTTACGAACACAACGGCGTAATCGGATCGCGGAGTCACCTAGTGCAG | 36000 fluorescence intensity (a.u.)
GTGTGTGATGGGTTAATCGATGTGCTATGTTATTGGTTTCCGGAGTCACCTAGTGCAG | 5310 fluorescence intensity (a.u.)
CCAAACAATTTCAGTTTCATCTAAATTGGAGTGGAGCTGGCGGAGTCACCTAGTGCAG | 11400 fluorescence intensity (a.u.)
TAGGAGATTATATTTAAATTAACTTTAAAGAGAAATCTTGCGGAGTCACCTAGTGCAG | 11600 fluorescence intensity (a.u.)
ATATAGTTACCAAAATTTGACAGCAAACTAAATGTAGCCACGGAGTCACCTAGTGCAG | 7890 fluorescence intensity (a.u.)
GCAAATTGAATTAATTCGTGTGATATTTGTTCTGCACCGGCGGAGTCACCTAGTGCAG | 59500 fluorescence intensity (a.u.)
GGCTGACGTCTAAATAAATTTTGAGTAAATTACATTAGCGCGGAGTCACCTAGTGCAG | 15600 fluorescence intensity (a.u.)
GCAAATGGATTGTACAACTATGGAAGGGGCAGGTTCGAGGCGGAGTCACCTAGTGCAG | 5170 fluorescence intensity (a.u.)
GTTTCTAATTAACTAAATTAATTAATTAGCATGATTGGTCCGGAGTCACCTAGTGCAG | 64700 fluorescence intensity (a.u.)
CAGTTTAATTGCTCCTCGGATGGATCTGGTATAGTTCTGCCGGAGTCACCTAGTGCAG | 20700 fluorescence intensity (a.u.)
GGTGATTGCATTTGATTGGGTGGAAAAGGTTTGATTTTGTCGGAGTCACCTAGTGCAG | 64900 fluorescence intensity (a.u.)
CAGATGATTAGTAATGTTAATTATGAATAAACTTGCACGCCGGAGTCACCTAGTGCAG | 51800 fluorescence intensity (a.u.)
TAGATAGATAGAAGATAATAGAAGATAGATAATAGAAGATCGGAGTCACCTAGTGCAG | 10200 fluorescence intensity (a.u.)
CCATGATTTGACAATGTGATGCTACAGTAAACATTTGCTACGGAGTCACCTAGTGCAG | 42800 fluorescence intensity (a.u.)
TCCTAATTGTACAATTAATTAAATTAAGTACAGTCCTATGCGGAGTCACCTAGTGCAG | 53000 fluorescence intensity (a.u.)
